In PubChem BioAssay one finds Her2 level data, which are given here for 40 compounds.

Calls of active or inactive are those of the source.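 Rule for the calls: active = Her2 level under about 52% in both replicate screens, with viability over 70% of control (limit read from the data); inconclusive = Her2 under the limit in one screen only, or viability under 70%; inactive = Her2 level above the set limit.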

Chain of Receptor tyrosine-protein kinase erbB-2 (Homo sapiens) (P04626 whole entry, looked up): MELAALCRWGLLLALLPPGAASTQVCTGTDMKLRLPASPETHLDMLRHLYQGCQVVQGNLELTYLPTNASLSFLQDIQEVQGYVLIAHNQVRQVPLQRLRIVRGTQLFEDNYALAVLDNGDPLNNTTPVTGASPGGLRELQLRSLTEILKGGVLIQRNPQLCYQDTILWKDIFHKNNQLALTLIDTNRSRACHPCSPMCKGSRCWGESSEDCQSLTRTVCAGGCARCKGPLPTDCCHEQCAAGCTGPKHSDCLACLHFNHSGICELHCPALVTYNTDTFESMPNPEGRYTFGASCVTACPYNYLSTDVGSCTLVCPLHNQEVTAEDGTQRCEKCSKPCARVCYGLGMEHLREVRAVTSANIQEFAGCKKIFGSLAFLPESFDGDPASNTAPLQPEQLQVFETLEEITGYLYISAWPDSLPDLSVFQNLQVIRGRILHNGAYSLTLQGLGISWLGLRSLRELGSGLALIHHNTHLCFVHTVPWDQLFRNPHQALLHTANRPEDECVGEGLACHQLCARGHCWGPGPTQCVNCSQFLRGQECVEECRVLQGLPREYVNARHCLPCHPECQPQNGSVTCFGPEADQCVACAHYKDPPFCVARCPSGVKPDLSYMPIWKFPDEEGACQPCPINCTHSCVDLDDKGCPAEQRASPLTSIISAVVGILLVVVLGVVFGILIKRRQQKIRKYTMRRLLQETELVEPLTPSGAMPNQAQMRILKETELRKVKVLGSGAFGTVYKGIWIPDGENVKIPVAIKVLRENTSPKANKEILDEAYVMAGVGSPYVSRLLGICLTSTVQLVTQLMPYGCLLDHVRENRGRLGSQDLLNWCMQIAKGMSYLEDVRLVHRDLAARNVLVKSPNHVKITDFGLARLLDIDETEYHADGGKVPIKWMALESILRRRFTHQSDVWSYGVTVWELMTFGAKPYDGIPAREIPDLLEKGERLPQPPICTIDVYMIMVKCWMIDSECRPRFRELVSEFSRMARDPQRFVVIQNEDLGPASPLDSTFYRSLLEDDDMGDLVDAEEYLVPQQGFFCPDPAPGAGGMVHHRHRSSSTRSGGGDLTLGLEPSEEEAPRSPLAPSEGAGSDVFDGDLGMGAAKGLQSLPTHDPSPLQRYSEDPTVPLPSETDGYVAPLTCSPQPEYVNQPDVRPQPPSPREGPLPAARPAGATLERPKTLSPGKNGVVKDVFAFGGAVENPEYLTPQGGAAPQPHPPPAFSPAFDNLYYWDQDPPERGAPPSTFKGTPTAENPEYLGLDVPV

This assay addresses Receptor tyrosine-protein kinase erbB-2 (Homo sapiens) (UniProt P04626). Description: reducers of endogenous Her2 protein level, primary screen, SKBR3 breast tumor cells, AlphaScreen, ATP viability (AID 461).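 Note: lower value means less Her2 protein in the cells.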 As to conditions: 18-24 h, at 10 µM, active compounds read low. (In Alpha technology, singlet oxygen from a donor bead excites a nearby acceptor bead.)
For the compound `CCC(=O)Nc1c2c(nn1-c1ccccc1C)CSC2`, the Her2 level is 89.5% (inactive).
For the compound `CCOC(=O)C1CCN(C(=O)COc2ccc(Cl)cc2Cl)CC1`, the Her2 level was 98% (inactive).
For the compound `CC1CC(=O)C2=C(C1)OC(N)=C(C#N)C2c1coc2ccccc2c1=O` (stereo not given), the Her2 level is 88.5% (inactive).
Then `CN(C1CCS(=O)(=O)C1)S(=O)C12CC3CC(CC(C3)C1)C2` (stereo not given), with 95.5% (inactive).
Then `S=c1[nH]nc(Cc2ccccc2)n1-c1ccccc1`, with 112% (inactive); and `Cc1cccc(Cc2nnc(NC(=O)c3cccc(S(=O)(=O)N4CCOCC4)c3)s2)c1`, with 100% (inactive).
Then `COC(=O)[C@H](C)NC(=O)Nc1cc(OC)ccc1OC`, with 81.5% (inactive).
For the compound `COc1ccccc1NC(=O)C1=C(C)Nc2nnnn2C1c1ccccc1OC` (stereo not given), the Her2 level was 76.5% (inactive).
Regarding `Cn1c(CNc2nc(-c3ccccc3)cs2)nnc1SCC(=O)N1CCc2ccccc21`, the Her2 level is 97.5% (inactive).
Then `CCOC(=O)N1CCN(C(=O)c2n[nH]c(=O)c3ccccc23)CC1`, with 101% (inactive); and `O=C(CN1CCCN(S(=O)(=O)c2ccc(Br)cc2)CC1)Nc1ccc2cn[nH]c2c1`, with 109% (inactive); and `O=C(OCc1ccccc1F)c1ccc2c(c1)OCCO2`, with 86% (inactive).
Regarding `CCN(CC)S(=O)(=O)c1ccc2c(c1)nc(SCC(=O)NC1CC1)n2-c1ccccc1OC`, the Her2 level is 86.5% (inactive).
Regarding `CCC(Sc1nc2sc(C(=O)OC)c(C)c2c(=O)n1N)C(=O)NCC1CCCO1` (stereo not given), the Her2 level is 88% (inactive).
In the case of `O=C(COc1ccccc1)Nc1ccc(-c2nnc(-c3ccco3)o2)cc1`, the Her2 level is 108% (inactive).
Turning to `O=C(CSc1nnnn1C1CCCC1)Nc1cccc(NC(=O)c2ccco2)c1`, the Her2 level is 98.5% (inactive).
Regarding `CCCCCc1c(O)nc(SCC(=O)NCC2CCCO2)[nH]c1=O` (stereo not given), the Her2 level is 110% (inactive).
As for `c1ccc(N=P(c2nc3ccccc3o2)(N2CCOCC2)N2CCOCC2)cc1`, the Her2 level is 89.5% (inactive).
Take `Cc1nn(S(=O)(=O)N2CCCCC2)c(C)c1Br`: the Her2 level is 130% (inactive).
In the case of `Cc1cc2oc(=O)cc(C)c2c(=O)o1`, the Her2 level is 136% (inactive).
In the case of `N#CCCn1ccc(NC(=O)c2ccc(Cl)cc2)n1`, the Her2 level is 87.5% (inactive).
With `S=c1[nH]nc(-c2ccco2)n1-c1cccc2ccccc12`, the Her2 level is 98.5% (inactive).
Then `CCOC(=O)c1c(-c2ccc(C)o2)csc1NC(=O)COC(=O)c1cccs1`, with 87.5% (inactive); and `CCOc1cc2[nH]c(=O)n(CCCCC(=O)N3CCCCCC3)c(=O)c2cc1OCC`, with 87.5% (inactive).
As for `Clc1ccc(-n2ncc3c(NCCCn4ccnc4)ncnc32)cc1`, the Her2 level was 76.5% (inactive).
Regarding `COc1ccc(OC)c(C2C3=C(CCCC3=O)Nc3c2c(=O)n(C)c(=O)n3C)c1` (stereo not given), the Her2 level was 108% (inactive).
With `COc1ccc(NC(=O)CN2CCN(CC(=O)Nc3cc(OC)cc(OC)c3)CC2)cc1`, the Her2 level was 96.5% (inactive).
Then `Clc1cc2c(c(Cn3cnc4ccccc43)c1)OCOC2`, with 106% (inactive).
As for `N#Cc1c2n(c(=S)n(-c3ccccn3)c1=O)CCCCC2`, the Her2 level is 91.5% (inactive).
Turning to `N#Cc1c(NC(=O)c2ccc(Br)o2)n(-c2ccccc2)c2nc3ccccc3nc12`, the Her2 level was 77% (inactive).
Turning to `COCCn1nnnc1C(c1ccc(OC)cc1)N1CCN(c2ccccc2F)CC1` (stereo not given), the Her2 level is 101% (inactive).
As for `COc1cc(-c2nnc(SCc3c(F)cccc3Cl)o2)cc(OC)c1OC`, the Her2 level was 103% (inactive).
As for `COC(=O)Cc1c(C)nc2nc(-c3ccco3)[nH]n2c1=O`, the Her2 level is 93% (inactive).
On to `CCOC(=O)CSc1nc2cccnc2n1-c1ccc(F)cc1`, for which the Her2 level was 117% (inactive).
`COCCn1c(NCc2ccc(C)cc2)nc2c1c(=O)[nH]c(=O)n2C`: the Her2 level was 87.5% (inactive).
Take `Clc1ccc2nc(N3CCCCC3)[nH]c2c1`: the Her2 level is 78.5% (inactive).
Turning to `Cc1nnc(C)c2c(C)n(-c3ccc(Br)cc3)c(C)c12`, the Her2 level is 110% (inactive).
Then `O=C(NCC(F)(F)F)N1CCOCC1`, with 85.5% (inactive).
Then `O=C(O)CC1SC(=Nc2cccc(C(F)(F)F)c2)NC1=O` (stereo not given), with 94.5% (inactive); and `COc1ccc2c(c1)OC(O)(C(F)F)CC2=O` (stereo not given), with 107% (inactive).
